Source: PubChem BioAssay (Broad Institute)
Shown are actives, neighbours in structure and some others; about 6.7% of the full set was active somewhere.
Pf Dd2 inh – blocks growth of Plasmodium falciparum Dd2 parasites; P. falciparum Dd2 growth, SYBR Green, 72 h; active compounds read low; activity change, % at 10 µM; 94,000 tested, 2.3% active; AID 1159554; in the data active = activity change below about -80%; inconclusive = no clear call, values can overlap the other calls
C diff growth – C. difficile growth inhibition | growth activity, negative = inhibition, % at 16 µg/mL (by protocol) | 86,000 tested, 0.25% active | Clostridium difficile clinical isolate growth, OD600, 24 h; active compounds read low;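 active = mean growth activity at or below -80% and every replicate also at or below -80%; inconclusive = mean at or below -80% but some replicate above -80%; inactive = mean growth activity above -80%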;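 note: 0% = DMSO wells and -100% = levofloxacin 16 µg/mL wells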
T cruzi growth-1 – blocks T. cruzi growth in NIH3T3 culture; T. cruzi beta-gal in NIH3T3, GalScreen luminescence, 90 h; 77,000 tested, 5.9% active; inhibition, % at 8.34 µM;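 active = mean inhibition above about 93%, with at least 55% of replicates each passing it, limit read from the data, passing the limit was not always enough; inconclusive = only one of those two conditions holds; inactive = neither condition holds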
T cruzi growth-2 – Trypanosoma cruzi proliferation inhibition. shares compounds with T cruzi growth-1. T. cruzi beta-gal in NIH3T3, GalScreen luminescence, 90 h. inhibition, % at 8.35 µM. 5,600 tested, 72% active;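 active = mean replicate inhibition above about 95% and at least 55% of replicates individually reaching it, limit read from the data; inconclusive = only one of the two criteria is met; inactive = neither criterion is met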
T cruzi growth-3 – inhibitors of T. cruzi proliferation; shares compounds with T cruzi growth-1; T. cruzi beta-gal in NIH3T3, GalScreen luminescence, 90 h; inhibition, % at 2.09 µM; 5,600 tested, 21% active;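 active = mean inhibition above about 95%, with at least 55% of replicates also reaching it, limit read from the data; inconclusive = meets just one of the two conditions; inactive = meets neither condition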;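 note: plate controls were neutral control median for no effect and positive control median for full effect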
NIH3T3 tox – NIH/3T3 (mouse) viability loss; NIH/3T3 viability, CellTiter-Glo ATP luminescence, 90 h; 5,600 tested, 14% active; AID 651742; shares compounds with T cruzi growth-1; cytotoxicity (signal decrease), % at 8.35 µM;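 active = mean signal decrease across replicates above about 35% based on untreated-well scatter, with enough replicates individually passing, limit read from the data; inconclusive = no rule stated though some were filed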;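 note: 0% = median of neutral control wells and 100% = median of positive control wells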
NIH3T3 tox 2 – cytotoxicity in mouse NIH/3T3 fibroblasts. NIH/3T3 viability, CellTiter-Glo ATP luminescence, 90 h. shares compounds with T cruzi growth-1. AID 651744. inhibition, % at 24.9 µM. 5,600 tested, 56% active;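 active = mean loss of cell viability signal at or above a set limit, and enough replicates individually reaching it; inconclusive = meets only the mean limit or only the replicate share; inactive = meets neither condition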;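 note: 0% = median of neutral control wells and 100% = median of positive control wells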
An asterisk follows results filed as active; u = inconclusive; x = not tested or not shown.

SMILES	Pf Dd2 inh	C diff growth	T cruzi growth-1	T cruzi growth-2	T cruzi growth-3	NIH3T3 tox	NIH3T3 tox 2
C/C=C/c1ccc([C@@H]2[C@H](CO)N(C(C)=O)C23CN(C(=O)c2cnccn2)C3)cc1	-2	19	x	x	x	x	x
CCC(=O)N1CC2(CCN(C(=O)Nc3ccc(F)cc3)CC2)c2c([nH]c3cc(OC)ccc23)[C@@H]1CO	-59	-4	x	x	x	x	x
C[C@@H]1CN([C@H](C)CO)C(=O)c2cc(NS(=O)(=O)c3ccc(F)cc3)ccc2O[C@@H](C)CCCCO[C@@H]1CN(C)S(=O)(=O)c1ccc(F)cc1	-73	4	107*	103*	72	-13	2
C[C@H]1CCCCO[C@@H](CN(C)Cc2ccncc2)[C@@H](C)CN([C@@H](C)CO)C(=O)c2cc(NS(=O)(=O)c3ccc(Cl)cc3)ccc2O1	-43	-4	91	x	x	x	x
C[C@@H]1CN([C@@H](C)CO)C(=O)c2cccc(NC(=O)C3CC3)c2O[C@H]1CN(C)S(C)(=O)=O	15	-4	67	x	x	x	x
CCN1[C@@H]2Cn3c(ccc(C4=CCCC4)c3=O)[C@H]1[C@@H](C(=O)NCc1ccccn1)[C@@H]2CO	-4	-4	99*	9	-9	-14	-7
C[C@@H]1CN([C@H](C)CO)C(=O)c2cc(C#CC3CCCCC3)cnc2O[C@H]1CN(C)C(=O)NC1CCCC1	-69	-8	90	x	x	x	x
CN(C)CC(=O)Nc1ccc2c(c1)[C@H]1C[C@@H](CC(=O)N3CCOCC3)O[C@@H](CO)[C@H]1O2	-12	0	-41	x	x	x	x
O=C(Nc1ccccc1F)N1C[C@@H]2[C@H](c3ccccc31)[C@H](CO)N2C(=O)C1CC1	1	-1	-16	x	x	x	x
C[C@@H]1CCCCO[C@H](CN(C)C(=O)Nc2ccccc2)[C@@H](C)CN([C@H](C)CO)C(=O)c2cc(NC(=O)Nc3cccc4ccccc34)ccc2O1	-32	x	52	x	x	x	x
C[C@@H]1CCCCO[C@@H](CN(C)Cc2ccc(Cl)c(Cl)c2)[C@@H](C)CN([C@H](C)CO)C(=O)c2cc(NC(=O)Nc3ccc(F)cc3)ccc2O1	13	x	109*	101*	109*	-6	-2
C[C@H](CO)N1C[C@H](C)[C@@H](CN(C)C(=O)CN2CCOCC2)Oc2ncc(-c3cncnc3)cc2C1=O	-16	0	u	-8	14	-2	-4
COc1ccc(S(=O)(=O)N(C)C[C@H]2OCCCC[C@H](C)Oc3ccc(NS(=O)(=O)c4ccc(C)cc4)cc3C(=O)N([C@H](C)CO)C[C@@H]2C)cc1	-47	1	u	110*	66	1	-31
CN(C)C(=O)c1ccc(-c2ccc([C@H]3[C@@H](C#N)N(C(=O)C4CCCCC4)[C@H]3CO)cc2)cc1	-39	-3	u	7	29	23	27*
COc1ccc(CN(C)C[C@@H]2Oc3ccc(NC(=O)Nc4ccccc4)cc3C(=O)N([C@H](C)CO)C[C@@H]2C)cc1	2	-4	24	x	x	x	x
N#C[C@H]1N[C@@H](CO)[C@H]1c1ccc(C#Cc2ccccc2F)cc1	-14	1	100*	103*	109*	-14	8
OC[C@@H]1[C@H](c2ccc(-c3cccnc3)cc2)[C@@H]2CN(CC3CC3)CCCCN12	-72	5	104*	67	17	0	-9
C[C@@H]1CN([C@@H](C)CO)C(=O)Cc2cc(NC(=O)Nc3cccc4ccccc34)ccc2O[C@@H]1CN(C)Cc1ccc2c(c1)OCO2	0	-2	103*	109*	-14	15	52*
CCNC(=O)C[C@@H]1C=C[C@@H](NC(=O)C2CCC2)[C@@H](CO)O1	x	-3	x	x	x	x	x
C[C@H](CO)N1C[C@H](C)[C@H](CN(C)S(=O)(=O)c2ccc(F)cc2)Oc2ccc(NS(=O)(=O)c3cccs3)cc2C1=O	-6	-1	49	x	x	x	x
COc1ccccc1S(=O)(=O)N(C)C[C@@H]1Oc2cc(C#CCC(C)C)ccc2S(=O)(=O)N([C@@H](C)CO)C[C@H]1C	-89*	8	u	97*	108*	24	41*
O=C(N[C@H]1CC[C@H](CCn2cc(C3(O)CCCC3)nn2)O[C@H]1CO)c1ccccc1F	-18	x	17	x	x	x	x
C[C@H]1CCCCO[C@H](CN(C)C(=O)Nc2ccc3c(c2)OCO3)[C@@H](C)CN([C@@H](C)CO)C(=O)c2cc(NC(=O)c3ccncc3)ccc2O1	-6	-1	52	x	x	x	x
COc1ccc2c3c(n(C)c2c1)[C@@H](CO)N(C(=O)C1CCCC1)CC31CN(C)C1	3	-1	x	x	x	x	x
